Screening results (PubChem BioAssay)
PNC inhibitor: blocks assembly of the perinucleolar compartment. PC3M PTB-GFP, PNC prevalence imaging, 16 h; hits give low values. activity change (PNC), negative = inhibition, % at 10 µM. 140,000 tested, 3.1% active. AID 2417;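 active = readout at or below -70, meaning at least 70% loss of cells showing the perinucleolar compartment, a nuclear body marking cancer cells; inconclusive = readout between -30 and a set limit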;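 note: plate controls were DMSO wells for no effect and camptothecin positive control wells for full effect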
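Compounds are pinned in duplicate onto adhered PC3M cells stably expressing GFP-tagged PTB and incubated 16 h at 37 C. Cells are then fixed, nuclei stained with Hoechst, and PNC-positive cells counted.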
HPGD block: inhibitors of human 15-hydroxyprostaglandin dehydrogenase (HPGD). P15428. purified HPGD, NADH fluorescence kinetic, PGE2 substrate. Potency, µM, for inactives: at the highest dose activity change, negative = inhibition, actives largely listed as inhibitors. 150,000 tested, 4.3% active. AID 894; note: potency is the fitted concentration of half-maximal effect
Target sequence (P15428 whole entry, looked up): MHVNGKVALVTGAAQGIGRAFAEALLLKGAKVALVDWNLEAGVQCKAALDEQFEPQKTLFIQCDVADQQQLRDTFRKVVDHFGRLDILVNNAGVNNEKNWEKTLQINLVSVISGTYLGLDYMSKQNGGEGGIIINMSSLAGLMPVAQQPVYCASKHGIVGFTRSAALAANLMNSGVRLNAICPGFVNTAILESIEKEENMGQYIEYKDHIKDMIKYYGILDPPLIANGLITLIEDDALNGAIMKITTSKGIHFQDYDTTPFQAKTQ
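20 nM HPGD preincubated 15 min at room temperature with compound in 50 mM Tris-HCl pH 8, 0.01% Tween 20. Started with 1 mM NAD+ and 30 uM prostaglandin E2; NADH fluorescence (360/450 nm) read 5 times over 30-s intervals, last minus first.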
KDM4E inh: JMJD2E (human) inhibition; B2RXH2; JMJD2E catalytic domain, FDH-coupled NADH fluorescence (FDH is formaldehyde dehydrogenase); Potency, µM (doses to about 57.1 µM), without a hit: top-dose activity change, negative = inhibition, usual class: inhibitors; 230,000 tested, 1.6% active; AID 2147;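 note: potency is the fitted concentration of half-maximal effect; 0% = wells with enzyme and -100% = buffer wells without enzyme; nearly all actives have a fitted effect of over 50% in size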
Target sequence (B2RXH2 1-337 limits assumed): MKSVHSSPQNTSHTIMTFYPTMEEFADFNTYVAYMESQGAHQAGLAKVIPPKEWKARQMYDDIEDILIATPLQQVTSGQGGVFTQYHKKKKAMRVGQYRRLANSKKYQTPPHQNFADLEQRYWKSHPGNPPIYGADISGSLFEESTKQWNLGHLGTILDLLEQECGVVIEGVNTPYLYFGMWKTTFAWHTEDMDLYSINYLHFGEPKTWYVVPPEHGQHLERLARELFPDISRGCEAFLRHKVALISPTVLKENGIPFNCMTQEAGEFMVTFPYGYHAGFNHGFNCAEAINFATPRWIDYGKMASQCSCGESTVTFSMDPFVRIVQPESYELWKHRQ
ALDH1A1 block: blocks purified human ALDH1A1 activity. Potency, µM (top dose mostly 75.3 µM), for the others: top-dose activity, negative = inhibition, usual class: inhibitors. Purified ALDH1A1, NADH fluorescence, propionaldehyde substrate. P00352. 220,000 tested, 7.3% active;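 note: potency is the fitted concentration of half-maximal effect; plate controls were no enzyme wells and a reference inhibitor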
Numbers without * were called inactive; u = inconclusive; x = no result given; [ ] = remark or other dose. Compounds with a hit are over-represented: about 11% of the library has one in this group of screens. Unless noted, calls come from the whole dose curve; as a rule, active = well fitted inhibition curve with a large enough effect (not every such curve was filed as active); inconclusive = small, poorly fitted or top-dose-only effect, or another doubt; inactive = no such curve, though single readings can be large or run the other way. Unless noted, % is set by controls: 0 for no effect and ±100 for the full control effect.

SMILES | PNC inhibitor | HPGD block | KDM4E inh | ALDH1A1 block
O=C(Cc1cccs1)N1CCN(c2ccc([N+](=O)[O-])cc2)CC1 | x | x | -1% | 25µM*
COC(=O)N1CCC[C@@]2(CCN(Cc3cc(C(F)(F)F)cc(C(F)(F)F)c3)C2)C1 | x | -6% | x | 12%
CC(Oc1ccc(Cl)cc1Cl)c1nc(-c2ccc(NC(=O)c3ccccn3)cc2)no1 (configuration not stated) | 81 | 92% | u | 14%
CC(C)(C)NC(=O)c1cccc(NC(=O)c2ccc(NC(=O)c3ccco3)cc2)c1 | u | -13% | -5% | -13%
CCOC(=O)CSc1c(-c2ccccc2)c2cc(Cl)ccc2[nH]c1=O | -17 | 18µM* | -15% | u
CCOc1ccc(N(C)S(=O)(=O)c2ccc3[nH]cc(C(=O)NCC4CCCO4)c(=O)c3c2)cc1 (configuration not stated) | u | 14µM* | 0% | -19%
CCCCN(C)C(=O)c1sc2ncn(CC)c(=O)c2c1C | 7 | 16µM* | 0% | 0%
Cc1[nH]c2ccccc2c1Cc1nnc(SCCC#N)o1 | -100* | -16% | 0% | 3%
C[C@H]1C=C(C(=O)NCc2ccccc2)O[C@@H](OCc2ccc(CO)cc2)C1 | x | x | -3% | 0%
O=C(COc1cc(Cl)c(Cl)cc1Cl)Nc1ccc([N+](=O)[O-])cc1Cl | x | x | 0% | -4%
CCOC(=O)c1ccccc1NS(=O)(=O)c1ccc(S(=O)(=O)N2CCCC2)cc1 | u | -12% | u | 22µM*
S=c1nc(-c2ccccc2)n(Cc2cccnc2)c2c1CCCC2 | x | x | -22% | x
Cc1cc2oc(C(=O)Nc3ccc(S(=O)(=O)Nc4nccs4)cc3)cc(=O)c2cc1Cl | 32 | 32µM* | -1% | -16%
CC1=C(C(=O)OC(C)C)C(c2c[nH]c3ccccc23)n2ncnc2N1 (configuration not stated) | -106* | 4% | -1% | 15%
Cc1ccc(/C=C2\CCCC3=C2NC(=S)NC3c2ccc(C)cc2)cc1 (configuration not stated) | -22 | 32µM* | u | u
[N-]=[N+]=Nc1ccc(C(=O)CSC[C@H](NC(=O)CC[C@H](N)C(=O)O)C(=O)NCC(=O)O)cc1 | x | -7% | -1% | 7%
Cc1ccc(NC(=O)c2ccc(Br)o2)cc1S(=O)(=O)N(C)C | x | x | -2% | 14µM*
COc1ccc(NC(=O)CCCn2c(=O)c3sccc3n(Cc3ccccc3C)c2=O)cc1 | -6 | -15% | -9% | 4µM*
CO[C@@H](NC(N)=O)C(=O)O | x | -6% | x | 3%[13.5 µM]
O=C(NNC(=S)Nc1ccccc1C(F)(F)F)C1CC1 | x | x | 0% | x
Brc1ccc2c(c1)C(C1=NCCN1)c1ccccc1CS2 (configuration not stated) | -109* | 4% | 2% | 3%
N#C/C(Cn1c[n+](NC(=O)Nc2ccccc2)cn1)=N/O | 16 | -8% | -4% | 32µM*
O=C(N/N=C/c1ccc(OCC(=O)N2CCCCC2)cc1)c1ccccc1 | -4 | 14µM* | -8% | 18µM*
O=C(Nc1ccc2nc(-c3ccco3)[nH]c2c1)c1ccco1 | 28 | -26% | -10% | u
N[C@@H](CSC1(c2ccc(Cl)cc2)c2ccccc2-c2ccccc21)C(=O)O | x | -6% | x | 9%[13.5 µM]
SMILES | PNC inhibitor | HPGD block | KDM4E inh | ALDH1A1 block
O=C(CCCCCN1C(=O)c2ccccc2C1=O)Nc1ccc(F)cc1 | -100* | 18µM* | 6% | u
CCCCCCCCCCCCCCCCCCNC(=O)OCC(COP(=O)([O-])OCC[n+]1ccsc1)OC (configuration not stated) | x | -13% | 0% | 5%
CCc1ccccc1N(C)S(=O)(=O)c1ccc2[nH]cc(C(=O)O)c(=O)c2c1 | x | x | u | -6%
Cn1c(CN2CCCCC2)nc2cc([N+](=O)[O-])ccc21 | x | x | -21% | 11µM*
Oc1ccc(CNc2ccccc2F)c2cccnc12 | -27 | -9% | 7.9µM* | 8.9µM*
Fc1cccc(NC(=S)NCc2ccccn2)c1 | -91* | u | -1% | u
Cc1ccc(-c2csc(=Nc3cccnc3)n2CCCN2CCCC2=O)cc1C | 153 | -11% | 4% | 7.9µM*
O=C(NCc1ccco1)c1cc(-c2cccs2)on1 | 2 | u | u | 22µM*
CCOC(=O)c1nc(C)nc(Sc2n[nH]c(-c3cc(C(F)(F)F)cc(C(F)(F)F)c3)n2)c1C | x | x | 1% | x
CC(=O)NCCNc1nc(-c2ccccc2Cl)nc2ccccc12 | x | -10% | -25% | u
CCC(=O)OCC(=O)[C@@]1(OC(=O)CC)[C@H](C)C[C@@H]2[C@H]3CCC4=CC(=O)C=C[C@]4(C)[C@]3(Cl)[C@@H](O)C[C@@]21C | x | 4% | -1%[25.5 µM] | -14%[20.9 µM]
CCOC(=O)C1CCN(c2c(C(=O)c3ccccc3)cnc3ccc(Cl)cc23)CC1 | x | x | -6% | 4.5µM*
COc1ccc(OC)c(NC(=O)COC(=O)CN(C)S(=O)(=O)c2ccc(C)cc2)c1 | u | -1% | -3% | 3%
Cc1ccc(S(=O)(=O)N(C)C)cc1NC(=O)c1c(-c2c(F)cccc2Cl)noc1C | x | x | -2% | 7%
Cc1ccc(CN2C(=O)CCC2C(=O)NCCN(CC(C)C)CC(C)C)cc1 (configuration not stated) | -25 | -7% | u | 22µM*
S=C(NC1CCCC1)NN1CCOCC1 | x | x | -5% | 18%
O=C(Nc1cccc2oc(=O)ccc12)c1ccc([N+](=O)[O-])cc1[N+](=O)[O-] | 25 | -13% | 0% | 7.9µM*
COc1ccc(-c2nc(CSCC(=O)N3CCN(C)CC3)c(C)o2)cc1OC | 2 | -21% | u | -5%
CC1=CC2=NC(=O)/C(=C\c3cc(C)n(-c4ccc(F)cc4)c3C)C(=N)N2O1 | u | u | u | 6%
NC1=NC(=O)/C(=C\c2cc([N+](=O)[O-])ccc2Cl)S1 | x | x | -5% | u
CCOC(=O)Cc1csc(SCC(=O)NC2CCCC(C)C2C)n1 (configuration not stated) | u | 25µM* | 5% | u
O=C(c1oc(=O)c2ccccc2c1-c1ccccc1)N1CCOCC1 | 22 | -2% | -8% | u
CSCCC(N=C(NS(=O)(=O)c1ccc(C)cc1)c1ccccc1)C(=O)O (configuration not stated) | x | x | 6% | x
O=C(NCC(O)CN1CCOCC1)c1ccc([N+](=O)[O-])cc1 (configuration not stated) | x | x | 8% | 10%
COCCn1nnnc1CN1CCC(Cc2ccccc2)CC1 | -100* | -9% | 6% | -13%
COc1ccc(S(=O)(=O)NCCC(=O)NCc2cccs2)cc1 | 17 | -3% | 2% | -3%
COc1cc(-c2nnc(SCc3ccccc3Cl)o2)cc(OC)c1OC | -19 | -15% | -3% | u
CC1CCCCN1c1nc2nonc2nc1N1CCCCC1C (configuration not stated) | u | -14% | 4% | 2.2µM*
